The full ranking holds about 68,000 sequences; the median of “fluorescence intensity (a.u.)” is about 9,100, and the highest 2% start at about 16,000. The full list was thinned out, with the highest values kept by preference.

Chain of OsWRKY34 (Q0JBA9 entry or part of it): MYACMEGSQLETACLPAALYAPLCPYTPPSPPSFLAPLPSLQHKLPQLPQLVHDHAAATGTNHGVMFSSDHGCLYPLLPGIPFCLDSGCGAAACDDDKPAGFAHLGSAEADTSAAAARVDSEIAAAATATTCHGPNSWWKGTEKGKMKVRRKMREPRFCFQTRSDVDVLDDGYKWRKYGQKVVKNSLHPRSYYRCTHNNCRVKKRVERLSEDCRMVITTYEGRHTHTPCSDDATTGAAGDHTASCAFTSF

This test has as its target OsWRKY34 (Oryza sativa, UniProt Q0JBA9 1-250). Kind of test: protein-binding microarray (RPBM); PBS, 2% BSA, 51.3 ng/ul salmon testes DNA, 50 uM zinc acetate, 200 nM TF, 25 C, 1 h; high values mean tight binding. As to conditions: protein: recombinant; tags: N-terminal polyhistidine and DsRed monomer fusion (pET32a); label: CyDye5-dUTP incorporated in the synthesized complementary strand; 3' TTTTT single-stranded linker to array surface; dsDNA, one strand shown. The method in brief: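 Using Ni–NTA, transcription factors fused N-terminally to polyhistidine and DsRed were purified after expression in E. coli BL21-CodonPlus. These were incubated at 200 nM with a blocked, double-stranded custom Agilent array for 1 h at 25 °C in a buffer containing 50 µM zinc acetate, and the array was washed. The binding signal is per-feature fluorescence intensity (arbitrary units) on an Axon 4000B scanner.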
Turning to “CATCTGTCTCTGGATCTCTGCATATCTCCTCTTCTGTGATCGGAGTCACCTAGTGCAG”, the binding signal was 17200 fluorescence intensity (a.u.).

As for “GACGGCGACCGAAGGGGACAAGGAGGCGGGGCGGGGCGGCCGGAGTCACCTAGTGCAG”, the binding signal is 14000 fluorescence intensity (a.u.).

“ACGCACCAAAACACACGATCCTCTCGGATAAATCACAGCCCGGAGTCACCTAGTGCAG”: the binding signal is 27500 fluorescence intensity (a.u.).

Consider “CTACATCTTCTCTCGCTATCTCTCTCTGTACTCTCTCTCTCGGAGTCACCTAGTGCAG”, for which the binding signal was 11400 fluorescence intensity (a.u.).

In the case of “TCTCTTATACTGATTTTTGGGTCCAATCCCTTACCGTTGACGGAGTCACCTAGTGCAG”, the binding signal was 8150 fluorescence intensity (a.u.).

“GGTTCTCTTTTCTTTTCTTTTCTTTTCTCCTGGAGTTTTTCGGAGTCACCTAGTGCAG”: the binding signal was 9120 fluorescence intensity (a.u.).

Turning to “ACTTTTTTTCTCAATCTGTGCTCTTTCACGTGTTTGACTTCGGAGTCACCTAGTGCAG”, the binding signal is 11400 fluorescence intensity (a.u.).

Consider “AAGCCAACCCAACCCGCACCTTCTCGCTGCTTCTACTACTCGGAGTCACCTAGTGCAG”, for which the binding signal was 13100 fluorescence intensity (a.u.).

Regarding “GGTCCCGTTCCGATCCTCACTCGGTCACTCATCTTTCCTTCGGAGTCACCTAGTGCAG”, the binding signal was 8730 fluorescence intensity (a.u.).

As for “GCCCGTTGCTCATCTCTCTCATCGTTTATCGCATTAAAATCGGAGTCACCTAGTGCAG”, the binding signal was 17900 fluorescence intensity (a.u.).

On to “GGGTTTTTTATATACTGGTAAATATTCGCTACCGTATTCGCGGAGTCACCTAGTGCAG”, for which the binding signal was 9130 fluorescence intensity (a.u.).

Turning to “GGATACGGCACCTTTGCGAGCTGCGTCGACCGCTCCGCCGCGGAGTCACCTAGTGCAG”, the binding signal was 9650 fluorescence intensity (a.u.).

Take “TTGACACCATTGACTTTTTTAAACATGTTTGACCGTTCGTCGGAGTCACCTAGTGCAG”: the binding signal is 15100 fluorescence intensity (a.u.).

As to “CTTCTCCTCTAGTCTGTGGTTGGCTGGCGATGGTGGCTTGCGGAGTCACCTAGTGCAG”, the binding signal was 8820 fluorescence intensity (a.u.).

Take “CCCGCTCGCTCTCGTGCTGTCCGCCGACCTCAGCTCGCTCCGGAGTCACCTAGTGCAG”: the binding signal is 10000 fluorescence intensity (a.u.).

As for “GTATTTTAATGTATGACATTGTTGACTTTTTGATTAACGTCGGAGTCACCTAGTGCAG”, the binding signal is 13000 fluorescence intensity (a.u.).

In the case of “ATTTGTCTCTTTCGCGTCGTCTCTAACCTAACGTCCCAGACGGAGTCACCTAGTGCAG”, the binding signal was 13100 fluorescence intensity (a.u.).

Take “GCCTGCTATTGTACCTGCTTTAATATAGCCAACCTACTATCGGAGTCACCTAGTGCAG”: the binding signal is 8330 fluorescence intensity (a.u.).

Take “GTTTTGACTTTGGTCAAAGTCAAACTAATTCAAGTTAGACCGGAGTCACCTAGTGCAG”: the binding signal was 17600 fluorescence intensity (a.u.).

For “GAATTTTTTTTTATCATCTTTGACGGGCACACAAATTTTACGGAGTCACCTAGTGCAG”, the binding signal was 8140 fluorescence intensity (a.u.).

As to “TCCGTCCCTGCAGTCACCTTATTGGTCAAATTTTAAATATCGGAGTCACCTAGTGCAG”, the binding signal was 13400 fluorescence intensity (a.u.).

With “TATTCACGGCTGCACTTATTTTGGGACGGAGGTAGTATTTCGGAGTCACCTAGTGCAG”, the binding signal is 8070 fluorescence intensity (a.u.).

Consider “ACTCCCTCCGTTTCAAAATGTTTGACACCGTTGACTTTTTCGGAGTCACCTAGTGCAG”, for which the binding signal was 18500 fluorescence intensity (a.u.).

“GGCGCCGGGGTGGGGTGGTGCTGGAGCCACCGGAGGAGCGCGGAGTCACCTAGTGCAG”: the binding signal was 9730 fluorescence intensity (a.u.).

As for “TTCGTTCCGATTCTTTTTTTTTCATTTGCTATGCATCTTCCGGAGTCACCTAGTGCAG”, the binding signal is 11000 fluorescence intensity (a.u.).

In the case of “TCTCCCTTTCATTTTTATGTATGTTGGAATTATTTTTGTTCGGAGTCACCTAGTGCAG”, the binding signal is 8590 fluorescence intensity (a.u.).

“CTCTCGCGCGAGATGTCCGTGACTCTCTTTTCGTTTACACCGGAGTCACCTAGTGCAG”: the binding signal is 8420 fluorescence intensity (a.u.).

For “TTCCGCGTCAACCACCACCGCGCCGGCGTGCGCCTCCGCGCGGAGTCACCTAGTGCAG”, the binding signal was 10300 fluorescence intensity (a.u.).

As to “GTTGTTGACTTTTTAAAATTTGTTTGACCATTCATCTTATCGGAGTCACCTAGTGCAG”, the binding signal is 23100 fluorescence intensity (a.u.).

Take “GAAAATCTGTGGGAGGGGAGGGGAGGGGACGAGGGGACAGCGGAGTCACCTAGTGCAG”: the binding signal was 19000 fluorescence intensity (a.u.).

“GGCAACCACGTAATTCCCTCCCTTTTCAGTTACTCATCAACGGAGTCACCTAGTGCAG”: the binding signal was 9620 fluorescence intensity (a.u.).

With “CGCCGCCATTTCCGCCTCTTCTTCTCTTAAACAAAAAGCCCGGAGTCACCTAGTGCAG”, the binding signal is 10200 fluorescence intensity (a.u.).

As for “GGTGTTTGGTTGGAGGGATTAAAGTGGGGCTAAACTTTAGCGGAGTCACCTAGTGCAG”, the binding signal was 9950 fluorescence intensity (a.u.).

Consider “CACTAAGTCCGTTCCCATGCCCATTTCTCCCTGCATATTACGGAGTCACCTAGTGCAG”, for which the binding signal was 9680 fluorescence intensity (a.u.).

On to “TGGGGTTTTCAGCTTGCCAATGCTGCATTATCTTCTTTTTCGGAGTCACCTAGTGCAG”, for which the binding signal is 17200 fluorescence intensity (a.u.).

For “TTTTGTCATTGTCAAATTTTGATAAGTTTGTCAAAATTTTCGGAGTCACCTAGTGCAG”, the binding signal is 9080 fluorescence intensity (a.u.).

With “GTTGGTTGGCTGTTCCTTGCTTTCATCCAGCTAGCTACTGCGGAGTCACCTAGTGCAG”, the binding signal was 10500 fluorescence intensity (a.u.).

Consider “GCAATTATTAATGTACCGCTCCGTTTTCATTTTTGGGTTGCGGAGTCACCTAGTGCAG”, for which the binding signal is 8630 fluorescence intensity (a.u.).

Take “ACCACTCCACGCGCCTATATCACCACACGTCACGCTTCCACGGAGTCACCTAGTGCAG”: the binding signal was 16700 fluorescence intensity (a.u.).

As for “CCGGGGCCGGCAGCGGCGGGCGGGCGGGCTCGAGCGGTGGCGGAGTCACCTAGTGCAG”, the binding signal is 9020 fluorescence intensity (a.u.).

“CATATGTTTTGTTTTGCTTTGGGGCTTTTAGTAGTAGTTCCGGAGTCACCTAGTGCAG”: the binding signal was 9460 fluorescence intensity (a.u.).

As for “GTCTCACTCTCCCAATCCGCCTCGGCCCGAGCGCGCGCGCCGGAGTCACCTAGTGCAG”, the binding signal was 9530 fluorescence intensity (a.u.).

The values are drawn from paper PMC7819943, “Rice protein-binding microarrays: a tool to detect cis-acting elements near promoter regions in rice”.
